Assay outcomes (PubChem)
Most compounds without a hit are left out; they make up all but 7.4% or so of the library.
FLuc modulator = qHTS profiling assay for firefly luciferase inhibitor/activator using purifed enzyme and Km concentrations of substrates (counterscreen for miR-21 project). Luciferin 4-monooxygenase (Photinus pyralis), P08659. purified FLuc, Km substrates, luminescence inhibition. Potency, µM (titrated, usually from 57.5 µM), for inactives: top-dose activity change, negative = inhibition, most hits filed as inhibitors. 360,000 tested, 6.9% active. AID 588342, 2011;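 note: plate controls were vehicle for no effect and reference inhibitor for full effect; nearly all actives have a fitted effect of over 55% in size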
Target sequence (P08659 whole entry, looked up): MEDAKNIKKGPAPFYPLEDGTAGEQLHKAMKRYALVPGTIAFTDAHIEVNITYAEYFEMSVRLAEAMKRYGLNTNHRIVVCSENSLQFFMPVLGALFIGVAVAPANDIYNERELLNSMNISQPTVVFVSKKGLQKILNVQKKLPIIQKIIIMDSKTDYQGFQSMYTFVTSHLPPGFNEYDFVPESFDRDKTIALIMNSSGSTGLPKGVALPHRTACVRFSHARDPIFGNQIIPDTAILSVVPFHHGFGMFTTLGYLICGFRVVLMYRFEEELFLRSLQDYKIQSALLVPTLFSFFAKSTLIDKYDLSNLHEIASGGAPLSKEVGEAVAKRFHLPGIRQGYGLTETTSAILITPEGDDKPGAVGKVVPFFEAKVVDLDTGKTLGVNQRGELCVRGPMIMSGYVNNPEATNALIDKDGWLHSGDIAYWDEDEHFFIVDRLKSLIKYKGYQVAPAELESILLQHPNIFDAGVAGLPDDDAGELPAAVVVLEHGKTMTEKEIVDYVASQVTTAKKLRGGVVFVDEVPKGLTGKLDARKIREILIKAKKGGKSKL
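Purified P. pyralis luciferase (10nM final) with 10uM D-luciferin and 10uM ATP (Km levels) in 50mM Tris acetate pH 7.5, 10mM Mg acetate, 0.01% Tween-20, 0.05% BSA; qHTS 6-point titration, ~60 µM downward; luminescence read.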
Rab9 promoter act = qHTS Assay for Rab9 Promoter Activators | Potency, µM (doses to about 9.22 µM), without a hit: top-dose activation, negative = inhibition, hits mostly activators | 320,000 tested, 2.8% active | Huh7 Rab9 promoter-luciferase reporter, luminescence, 24 h; note: % of control where 0% means no effect; nearly all actives have a fitted effect of over 60% in size
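Using Huh7 cells stably transfected with Rab9 promoter–luciferase, compounds were incubated 24 h at 37 °C, 5% CO2; luciferase luminescence was read 10 min after reagent addition.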
KinaseGlo FLuc = Counterscreen for Luciferase (Kinase-Glo TM) Inhibition; Kinase-Glo luciferase, ATP luminescence, 8 min; Potency, µM (highest dose often 38.3 µM), without a hit: at the highest dose activity change, negative = inhibition, usual class: inhibitors; 200,000 tested, 0.28% active; note: % is set by controls: 0 for no effect and ±100 for the full control effect; nearly all actives have a fitted effect of over 60% in size
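Compound is pinned into ATP-containing buffer (10 uM ATP, imidazole pH 7.2, 7 mM MgCl2). Kinase-Glo luciferase reagent is then added. Light output is recorded following an 8-min room-temperature incubation.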
ELG1 genotoxic = qHTS screen for small molecules that induce genotoxicity in human embryonic kidney (HEK293T) cells expressing luciferase-tagged ELG1; HEK293T ELG1-luciferase reporter, luminescence, 16 h; Potency, µM (series often up to 46 µM), for the others: top-dose activity change, positive = activation, actives largely listed as activators; 330,000 tested, 1.3% active; AID 504466, 2011; note: % of control where 0% means no effect; nearly all actives have a fitted effect of over 60% in size
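HEK293T cells expressing luciferase-tagged ELG1 were treated with compound or DMSO for 16 hr at 37°C. Luciferase activity was then read after 30 min with ONE-Glo at room temperature; rising signal flags genetic stress.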
SMN2 splice enh = qHTS Assay for Enhancers of SMN2 Splice Variant Expression; 210,000 tested, 2.8% active; HEK293 SMN2-luciferase splicing reporter, luminescence, 30-36 h; AID 1458, 2008; Potency, µM (doses to about 46.1 µM), inactives show at the top dose activity change, positive = activation, hits mostly activators; note: % of control where 0% means no effect; nearly all actives have a fitted effect of over 55% in size
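qHTS luciferase splicing reporter: luminescence rises when SMN2 exon 7 is included in transfected HEK293 cells. Compound exposure lasted 30-36 h at 37C, with 4.5 mM final sodium butyrate as control, followed by a ONE-Glo read.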
NPC1 promoter act = qHTS Assay for NPC1 Promoter Activators | AID 485313, 2010 | Potency, µM (highest dose often 9.22 µM), for the others: top-dose activation, most hits filed as activators | 320,000 tested, 2.4% active | Huh7 NPC1 promoter luciferase reporter, 24 h; note: % of control where 0% means no effect; nearly all actives have a fitted effect of over 60% in size
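Readout is luciferase luminescence, reflecting NPC1 promoter activation in stably transfected Huh7 cells after 24 h compound exposure at 37 °C in reduced-serum medium with 10% FBS.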
* marks the source's active call; other numbers are inactive results; ? = inconclusive; nt = no result given; [ ] = remark or other dose. Calls come from the whole dose curve; as a rule, active = well fitted curve in the direction sought with a large enough effect; inconclusive = small, poorly fitted or top-dose-only effect, or another doubt; inactive = no such curve, though single readings can be large; an effect the other way counts as inactive or inconclusive. Potency is the fitted concentration of half-maximal effect.

SMILES	FLuc modulator	Rab9 promoter act	KinaseGlo FLuc	ELG1 genotoxic	SMN2 splice enh	NPC1 promoter act
Cc1cc(NC(=O)c2cnn3cccnc23)no1	?	?	-8%	4.1µM*	?	?
Cc1[nH]n(-c2cccc(Cl)c2)c(=O)c1C=NCc1ccco1	1.5µM*	1.1µM*	-2%	9.2µM*	13µM*	2µM*
COC(=O)c1ccc(C(=O)OC)c(N)c1	?	20%	-6%	7%	18%	-1%
Cc1ccc(SCC(=O)Nc2ccc(N3CCN(C)CC3)c(F)c2)cc1	15µM*	?	-3%	?	10%	?
Cc1ccc(OCC(=O)Nc2ccc3c(c2)CCC3)c([N+](=O)[O-])n1	27µM*	23%	0%	?	17%	24%
COc1cccc(/C=C/C(=O)Nc2ccc(OC)nc2)c1	11µM*	25%	-4%	6%	1%[1.84 µM]	27%
O=C(O)c1ccccc1NC(=S)NC(=O)c1cccc2ccccc12	-19%	-3%	0%	-2%	3%	-3%
Nc1nc(Nc2ccccc2F)nc(N2CCCC2)c1[N+](=O)[O-]	17µM*	?	nt	?	nt	0%
COc1cccc(N/C=C/c2onc(C)c2[N+](=O)[O-])c1	-3%	2.5µM*	0%	?	?	?
Nc1nc(C(=O)O)c(N=Nc2ccccc2)c(=O)[nH]1	nt	nt	-4%[7.66 µM]	nt	-8%[9.22 µM]	nt
COc1ccc(C(=O)Nc2ccc3ncccc3c2)cc1	0.43µM*	0.28µM*	nt	0.65µM*	nt	0.28µM*
Cc1ccc(C)c(NC(=O)CCc2nc(-c3ccc(C(C)(C)C)cc3)no2)c1	2.1µM*	nt	nt	nt	-9%	nt
O=c1c2ccccc2sc2ccc(Cl)cc12	?	21%	-1%	11%	29%	26%
COc1ccc2nc(SCC(C)=O)c(C#N)cc2c1	1.1µM*	1µM*	-5%	2.1µM*	2µM*	?
Cc1cc(C)n(C2CC(=O)N(c3ccc(Cl)c(Cl)c3)C2=O)n1 (configuration not stated)	1%	2%	nt	0%	nt	3%
Cc1ccc(NC(=O)C(C)[n+]2ccccc2)cc1[N+](=O)[O-] (configuration not stated)	3%	-4%	-1%	1%	28µM*	-1%
Cc1cc(C)cc(Nc2ncc3c(n2)CCCC3=O)c1	3.4µM*	4µM*	-2%	?	2.5µM*	4µM*
COc1cc(/C=c2\s/c(=C\C(=O)C(C)(C)C)[nH]c2=O)cc(OC)c1OC	-10%	-14%	2%	-3%	-8%	-6%
O=C(CSc1nncs1)Nc1ccc(Cl)cc1C(F)(F)F	4%	0%	nt	0%	nt	-1%
COC(=O)[C@@H](O)CC[C@@H](C)Cc1c(OC)c(OC)c(C)c(OC)c1OC	nt	nt	1%	nt	15%	nt
O=C(NCCc1ccccc1)c1noc2c1CCc1ccccc1-2	-16%	?	-2%	8%	16%	17%
O=C(NCCc1ccccc1)c1cc2sccc2n1Cc1ccc(F)cc1	1%	nt	nt	nt	-7%	nt
O=C(COc1ccc(CO)cc1Cl)Nc1ccc(F)cc1	0.85µM*	1.1µM*	-20%	0.37µM*	-8%	2µM*
CC[n+]1c(/C=C/C=C/N(C(C)=O)c2ccccc2)sc2cc(OC)ccc21	2%	-18%	-16%	-2%	-30%	-21%
Cc1ccc2nc(NC(=O)COC(=O)c3ccco3)sc2c1	13µM*	nt	0%	nt	30%	nt
CCOC(=O)c1ccc(NC(=O)CCc2c(C)nc3nc[nH]n3c2=O)cc1	27µM*	nt	nt	nt	1%	nt
O=C(COc1cccc(Cl)c1Cl)Nc1ccc2c(c1)CCC2	-1%	12%	-1%	-3%	-7%	-1%
